# Measurements from PubChem BioAssay AID1851 (National Center for Advancing Translational Sciences (NCATS), 2009).
# Screen size: about 16,000 compounds; about 5,100 (32%) were called active. About 25% were inconclusive and are not listed. The call rests on the fitted dose curve; in most records, active means well fitted curve in the direction sought with a large enough effect; inconclusive means small, poorly fitted or top-dose-only effect, or effect the other way; inactive means no such curve, though single readings can be large or run the other way. The list shows a part of the results.
# Target: Cytochrome P450 3A4 (Homo sapiens) (UniProt P08684)
# Test: Cytochrome panel assay with activity outcomes
# Conditions: recombinant CYP, pro-luciferin dealkylation, luminescence, p450-cyp3a4; series mostly up to 57.1 µM; activity, negative = inhibition: at the top concentration
# On the % scale 0 is the no-effect control and ±100 the full control effect.
# Cytochrome P450 3A4 (Homo sapiens), sequence (P08684 whole entry, looked up): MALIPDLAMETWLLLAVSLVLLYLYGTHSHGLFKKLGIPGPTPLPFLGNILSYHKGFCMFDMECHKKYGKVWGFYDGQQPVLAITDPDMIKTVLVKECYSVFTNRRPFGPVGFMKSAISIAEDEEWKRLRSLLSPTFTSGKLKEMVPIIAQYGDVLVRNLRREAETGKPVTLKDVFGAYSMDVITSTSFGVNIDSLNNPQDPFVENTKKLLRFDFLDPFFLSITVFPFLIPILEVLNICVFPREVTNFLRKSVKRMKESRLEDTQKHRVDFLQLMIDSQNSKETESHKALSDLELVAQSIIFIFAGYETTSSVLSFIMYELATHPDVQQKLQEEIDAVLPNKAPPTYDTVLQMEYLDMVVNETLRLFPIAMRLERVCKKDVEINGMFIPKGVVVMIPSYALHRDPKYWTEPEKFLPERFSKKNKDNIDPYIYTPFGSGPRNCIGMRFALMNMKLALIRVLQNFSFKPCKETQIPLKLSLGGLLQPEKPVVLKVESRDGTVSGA
SMILES,"activity, negative = inhibition",AC50
Cc1nc2c(n1C1CCCCC1)C(=O)c1ccccc1C2=O,,14.1 µM (active)
COc1ccc(CC(=O)Nc2cccc(/C(C)=N/NC(=O)c3cccc([N+](=O)[O-])c3)c2)cc1,,2 µM (active)
COc1cccc(Cn2c(=O)cnc3cnc(Nc4cccc(OC)c4)nc32)c1,,2 µM (active)
O=C(O)CCC(O)=C1S(=O)(=O)OCCOS1(=O)=O,2.08% [at 11.4 µM] (inactive),
CN(CC(=O)N1CCN(c2ccccc2)CC1)S(=O)(=O)c1cnc[nH]1,,11.2 µM (active)
O=C1c2ccccc2C(=O)c2c(NC3CCCCC3)ccc(Nc3ccc(S(=O)(=O)O)cc3)c21,-21.4% [at 11.4 µM] (inactive),
COc1ccc(OC)c2[nH]c(=O)c(CCNC(=O)c3ccc(S(=O)(=O)N(C)C)cc3)cc12,-9.76% (inactive),
O=C(c1ccc(S(=O)(=O)N2CCCCCC2)cc1)N1CCC(CN2C(=O)c3cccc4cccc(c34)C2=O)CC1,-12.4% (inactive),
COc1cccc(Cn2c(=O)c(-c3cccs3)nc3cncnc32)c1,,5.01 µM (active)
CC(C)(C)c1ccc(CN(Cc2ccco2)Cc2nnnn2C2CCCC2)cc1,,1.41 µM (active)
O=[N+]([O-])c1ccc(N2CCOCC2)nc1,-4.02% [at 2.29 µM] (inactive),
CN(C)CCCN1c2ccccc2Sc2ccc3ccccc3c21,-13.6% [at 11.4 µM] (inactive),
CS(=O)(=O)Nc1cccc(-c2ccc3ncnc(Nc4ccc(F)cc4)c3c2)c1,,7.94 µM (active)
Cc1cc(OCCNCCO)cc(C)c1Cl,-20% (inactive),
COc1ccc(OC)c(NC(=O)C(CC(=O)O)NCc2ccco2)c1 (centres undefined),-1.25% (inactive),
COc1cccc(CN2CCN(Cc3cc(OC)c(OC)cc3[N+](=O)[O-])CC2)c1,-15.7% [at 2.29 µM] (inactive),
COc1ccc(CCN(C(=O)C(F)(F)F)C(C(=O)NC2CCCC2)c2cccs2)cc1 (centres undefined),,3.55 µM (active)
CN1Cc2c(C(=O)OC(C)(C)C)ncn2-c2ccsc2C1=O,22.5% (inactive),
COc1cc(/C=N\NC(=O)C2C(=O)NCC2c2ccccc2)cc(OC)c1O (centres undefined),-12.3% (inactive),
C=CC[C@@H]1C=C[C@H](O/N=C(\C)CCN2CCCCc3nc(C)c(C)cc32)[C@H](CO)O1,,3.98 µM (active)

SMILES,"activity, negative = inhibition",AC50
CC(=O)NC(CCS(C)(=O)=O)C(=O)Nc1c(F)cccc1F (centres undefined),-3.35% (inactive),
CC(C)SC(=N)N,-8.48% (inactive),
COc1ccccc1CN1CCCC2(CCN(C(=O)c3cnccn3)CC2)C1,,15.8 µM (active)
NCc1ccc(C(=O)O)cc1,-14.2% [at 11.4 µM] (inactive),
C[C@@](N)(Cc1c[nH]c2ccccc12)C(=O)O,-19.3% [at 11.4 µM] (inactive),
Cc1cccc(NC(=O)c2cccc(N3C(=O)C4C5CCC(C5)C4C3=O)c2)c1C (centres undefined),,11.2 µM (active)
CCCCN(C)S(=O)(=O)c1ccc(C(=O)Nc2nnc(CSC)o2)cc1,24% (inactive),
O=C(Nc1ccc(S(=O)(=O)N2CCCCC2)cc1)c1ccc(CN2CCc3ccccc3C2)cc1,11.8% (inactive),
O=C(c1ccco1)N1CCC[C@@]2(CCN(c3ccccc3)C2)C1,,12.6 µM (active)
CN1CCN(c2cc(-c3ccccc3C(F)(F)F)ncn2)CC1,11.3% (inactive),
Cc1ccc2c(c1)N(CCC(=O)NCc1cccnc1)C(=O)CO2,,3.55 µM (active)
O=C(O)CCCSc1ccccc1,5.11% [at 11.4 µM] (inactive),
Nc1nnnn1/N=C\c1ccc(Cl)c([N+](=O)[O-])c1,-9.78% (inactive),
BrC(c1cccc2ccccc12)c1cccc2ccccc12,-10.7% [at 11.4 µM] (inactive),
Nc1ncnc2c([C@@H]3O[C@@H](CO)[C@H](O)[C@@H]3O)nsc12,-0.156% [at 11.4 µM] (inactive),
COc1c(F)c(F)c(C(=O)O)c(Nc2ccc(C)cc2)c1F,-28.2% (inactive),
O=C(c1cc(C(F)(F)F)cc(C(F)(F)F)c1)N1CCC2(CC1)CN(c1ccncc1)C2,-5.48% (inactive),
O[C@H](COc1ccccc1)CN1CCCCC1,-3.03% [at 11.4 µM] (inactive),
COc1ccc2[nH]cc(CCNc3ncncc3-c3ccc(N(C)C)cc3)c2c1,,0.501 µM (active)
COc1ccc(N2CCN(Cc3nc4c(c(=O)[nH]c(=O)n4C)n3CCCc3ccccc3)CC2)cc1,,2.24 µM (active)

SMILES,"activity, negative = inhibition",AC50
CCCS(=O)(=O)N1CCCC(C(=O)NCCCN2CCN(c3ccccc3F)CC2)C1 (centres undefined),-20.6% (inactive),
CC12COC3(C(=O)Nc4nccs4)CC1CCC32C (centres undefined),,14.1 µM (active)
Cc1ccc2nc(-c3cccnc3)oc2c1,,39.8 µM (active)
CN(C)C(=O)c1ccc(-c2nc(Nc3ccncc3)c3ccccc3n2)cc1,,15.8 µM (active)
C=CCSc1nc2ccccc2n1C(=O)/C=C/c1cc(OC)c(OC)c(OC)c1,,7.94 µM (active)
CC1(C)Cc2c(sc3nc(-c4ccccc4)n(N)c(=O)c23)CO1,-13.6% (inactive),
Nc1ncnc2c1ncn2[C@H]1O[C@@H](C(=O)O)[C@@H](O)[C@H]1O,0.186% [at 11.4 µM] (inactive),
COc1ccc(CC(=O)NC(=S)Nc2ccc(S(=O)(=O)NC(C)(C)C)cc2)cc1,,6.31 µM (active)
CCCC(=O)Nc1nnc(CCN2CCCCC2)s1,,inactive
Cc1cc(C)nc(Nc2n[nH]c(COc3ccc4ccccc4c3)n2)n1,,5.01 µM (active)
N#CC(CC(=O)O)=C(c1ccccc1)c1ccccc1,5.39% [at 11.4 µM] (inactive),
CCCSC1=C(C#N)C(c2cccnc2)C(C(=O)OCC)=C(c2ccccc2)N1 (centres undefined),,11.2 µM (active)
Cc1noc(C)c1C(=O)N1CCC[C@@]2(CCN(Cc3nccs3)C2)C1,,15.8 µM (active)
O=C(NCCc1cccs1)C1CC(c2c(Cl)cccc2Cl)=NO1 (centres undefined),-24.1% [at 2.29 µM] (inactive),
CC1(C)O[C@H]2[C@@H](O1)[C@@H](On1nnc3ccc(Cl)cc31)O[C@@H]2[C@@H]1COC(C)(C)O1,-24.7% [at 11.4 µM] (inactive),
Cc1cc(C)nc(NC(=O)/C=C/c2ccc(Cl)cc2Cl)c1,4.58% [at 2.29 µM] (inactive),
C/C(CCN1CCCc2nc(C)c(C)cc21)=N\OC[C@@H](O)COCc1ccco1,,3.98 µM (active)
CO/N=C(\C)CCN1CCCc2nc(C)c(C)cc21,-26.4% [at 11.4 µM] (inactive),
CCCC[C@@H]1C[C@H]1C(NC(=O)c1cccnc1)c1ccc(Cl)cc1 (some centres undefined),,0.0794 µM (active)
